Test results published in PubChem BioAssay AID1565 (Sanford-Burnham Center for Chemical Genomics, 2009).
Among all 290,000 compounds or so, about 3,200 (1.1%) were called active. The sample holds actives, similar compounds and a random draw of the others, so the mix is not that of the screen. Unmarked numbers belong to inactive results. Rule as the data show it: active = inhibition above about 60%; inactive = the rest.

biological target: Phosphoethanolamine/phosphocholine phosphatase (Homo sapiens) (UniProt Q8TCT1); assay: PubChem AID 1565; details: recombinant PHOSPHO1, absorbance phosphatase assay; at 13.3 µM; active compounds read high
Sequence (Q8TCT1 whole entry, looked up): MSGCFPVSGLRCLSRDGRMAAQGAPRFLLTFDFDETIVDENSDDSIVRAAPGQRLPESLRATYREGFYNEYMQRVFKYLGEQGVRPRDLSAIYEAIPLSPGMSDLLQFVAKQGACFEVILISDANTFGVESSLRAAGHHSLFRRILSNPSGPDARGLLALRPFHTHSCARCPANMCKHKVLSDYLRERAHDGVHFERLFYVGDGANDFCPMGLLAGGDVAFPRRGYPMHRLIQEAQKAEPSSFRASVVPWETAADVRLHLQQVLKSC

Row | Compound | inhibition
1 | COC(=O)c1sc(N)c(C(=O)OC)c1COC(=O)CNS(=O)(=O)c1ccc(C)cc1 | 1.7%
2 | Cc1ccc(C)c(NC(=O)NNC(=O)c2ccc3ccccc3c2O)c1 | 6.1%
3 | O=C1CC(Sc2ncn[nH]2)C(=O)N1c1ccccc1 (stereo unspecified) | 97.9% (active)
4 | Cc1ccccc1-c1n[nH]c(=S)n1/N=C/c1ccc(-c2ccccc2Br)o1 | -60.1%
5 | Cc1ccc(-n2c(-c3ccc(Cl)cc3)n[nH]c2=S)cc1 | -46.5%
6 | Cc1cc(NC(=O)CSc2nc3c(cc2C#N)CCCCC3)no1 | 56%
7 | Cc1ccc(-n2c(Cc3cccs3)nnc2SCC(=O)OC(C)C)cc1 | 4.6%
8 | COc1ccc(CCNS(=O)(=O)c2ccc(F)cc2)cc1OC | -6.8%
9 | CCOC(=O)c1c(C)n(C)c2ccc(OC)c(NS(=O)(=O)CC)c12 | -2.4%
10 | Cc1cc2nnc(SCC(=O)N3CCN(c4ccccc4)CC3)n2c(N)n1 | 40.7%
11 | CCCOC1CCCN(Cc2cn(C)nc2-c2ccccc2F)C1 (stereo unspecified) | 60.1% (active)
12 | CCCCCC(O)(CCN1CCCCC1)c1ccccc1 (stereo unspecified) | 43.7%
13 | NC(=O)COc1ccc2c3c(c(=O)oc2c1)CCCCC3 | 18%
14 | O=c1c(-c2ccccc2Cl)c[nH]n1-c1ccccc1 | 31.3%
15 | O=C(CSc1nnc(CNC(=O)c2ccc(F)cc2)o1)Nc1ccc2c(c1)OCO2 | -23.1%
16 | Cn1c(Cn2nnc3ccccc32)nnc1SCC(=O)c1ccccc1F | 68.8% (active)
17 | Cc1nnc(SCC(=O)NNC(=O)c2ccc(Cl)cc2)n1CC1CCCO1 (stereo unspecified) | 14.8%
18 | COc1ccc(Cl)cc1NC(=O)CN1CCN(C(=O)N2CCOCC2)CC1 | 4.5%
19 | O=C(Nc1ccc(Cl)c(Cl)c1)N1CC=C(c2ccccc2)CC1 | 61.1% (active)
20 | Cc1cccc(C)c1OCCN1CCOCC1 | 24.1%
21 | CCOC(=O)N1CCN(CC(=O)Nc2ccc(F)cc2)CC1 | 60.1% (active)

Row | Compound | inhibition
22 | COC(=O)c1cccc(N2C(=O)C3C4C=CC(CC4)C3C2=O)c1 (stereo unspecified) | 37.1%
23 | C/C(CC(=O)NCc1ccc(Cl)cc1)=N\NC(=O)COc1ccc(C)cc1Br | 41.6%
24 | CN(C)c1cccc(C(=O)N2CCC(n3nccc3NC(=O)C3CCOC3)CC2)c1 (stereo unspecified) | 27.6%
25 | Cc1ccc(S(=O)Cc2ccc(C(=O)N3CCN(C4CCCCC4)CC3)o2)cc1 (stereo unspecified) | 26.1%
26 | Nc1nnc(SCn2nnc3ccccc3c2=O)s1 | 16.1%
27 | CC(NC(=O)c1ccccc1C(=O)O)c1ccc(-n2ccnc2)cc1 (stereo unspecified) | 8.3%
28 | Cc1ccc(NC(=S)N/N=C2/CCCc3c(C)cc(C)cc32)cc1 | 85.8% (active)
29 | CC(=O)N[C@@H](C)C(=O)N1CCC(n2nccc2NC(=O)CCCc2ccccc2)CC1 | 61.6% (active)
30 | Cc1ccc(-c2cc(N)on2)cc1 | 1.1%
31 | CC(=O)c1ccc(N2CCN(C(=O)CCNC(=O)Cn3ccc4ccccc4c3=O)CC2)cc1 | 39.1%
32 | Cc1cc(S(=O)(=O)NCc2ccccn2)c(Cl)cc1Cl | 29.5%
33 | C/C=C(/C)C(=O)OC1Cc2c(ccc3ccc(=O)oc23)OC1(C)C (stereo unspecified) | 8.5%
34 | O=C(CSc1nnc(-c2cccnc2)n1Cc1ccco1)c1ccc(Cl)c(Cl)c1 | 71.1% (active)
35 | Fc1ccc(OCc2nn3c(Cn4nnc5ccccc54)nnc3s2)cc1 | 82.3% (active)
36 | CCCCn1c(SCC(=O)NCC2CCCO2)nc2ccc(N3CCOCC3)cc2c1=O (stereo unspecified) | -6.7%
37 | O=[N+]([O-])c1ccc2c(c1)Nc1nc3ccccc3nc1N2 | 29.5%
38 | CCc1ccc(N(CC(=O)NCc2cccnc2)S(=O)(=O)c2ccccc2)cc1 | 4.5%
39 | CCn1c(Cc2cccs2)nnc1SCC(=O)c1ccc(C)cc1 | 67.3% (active)
40 | O=C(Nc1nccs1)C1CCCN1S(=O)(=O)c1cccc2cccnc12 (stereo unspecified) | 2.7%
41 | O=C(C1CC1)N1N=C(c2ccc(Br)cc2)CC1(O)C(F)(F)F (stereo unspecified) | 15.6%
42 | O=C(CSc1nc(Nc2ccccc2)nc(N2CCOCC2)n1)Nc1cc(Cl)ccc1O | 61% (active)

Row | Compound | inhibition
43 | O=C(CSc1nnc(-c2cccs2)n1-c1ccccc1)NCc1ccco1 | 14.6%
44 | CC1Sc2ccc(S(=O)(=O)CCC(=O)NCc3ccccc3Cl)cc2NC1=O (stereo unspecified) | -22.3%
45 | COc1ccc(NS(=O)(=O)c2ccc3oc(SCC(N)=O)nc3c2)cc1 | 6.3%
46 | Cc1cc(OCc2cc(C(=O)NCc3cc(C(C)C)no3)no2)cc(C)c1Cl | 22.6%
47 | Cc1n[nH]c(=S)n1/N=C/c1ccc(Br)o1 | 99.1% (active)
48 | Oc1c(C(c2cccs2)N2CCN(c3ccc(F)cc3)CC2)sc2ncnn12 (stereo unspecified) | 19.3%
49 | COc1cccc(NC(C)=[N+](C)CCNS(=O)(=O)c2ccc(Cl)cc2)c1 | -9%
50 | CCNC(=O)CCc1nc(-c2ccc(C)cc2)no1 | 12.3%
51 | CCCCNC(=O)c1cn(CC)c2cc(N3CCN(C(=O)c4ccco4)CC3)c(F)cc2c1=O | 12.7%
52 | O=C(NCc1ccccc1)c1onc(CSc2nc3ccccc3[nH]2)c1C(=O)NCc1ccccc1 | 15.1%
53 | CC1CCC(NC(=O)CN(C)S(=O)(=O)c2ccc3c(c2)c(=O)n(C)c(=O)n3C)CC1 (stereo unspecified) | 58.3%
54 | O=S(=O)(/C=C/c1ccccc1)N1CCNCC1 | 37%
55 | O=C(NCCCc1ccccc1)C(=O)c1c[nH]c2ccccc12 | 38.2%
56 | COc1ccc(N2C(=O)CC(Sc3n[nH]c(-c4ccc(C)cc4)n3)C2=O)cc1 (stereo unspecified) | 10.2%
57 | CC1CCN(C(=O)Cn2nnnc2CN2CCOCC2)CC1 | 47.5%
58 | Cc1cc(NC(=O)Nc2c[nH]c(=O)[nH]c2=O)ccc1Br | 32.6%
59 | CCCCCCC(=O)Nc1nc(C)c(-c2csc(Nc3cccc(OC)c3)n2)s1 | 104% (active)
60 | COc1ccc(CCNC(=O)COC(=O)c2ccc[nH]c2=O)cc1 | 0.3%
61 | CCn1c(Cc2ccccc2)nnc1SCc1nc2ccccc2c(=O)[nH]1 | 6.3%
